{"source": "PubChem BioAssay (EPA / NIEHS)", "note": "Several values for one entry are separate records, joined by “and”; a condition that tells them apart may be missing. Identical values can stand only once. Activity calls are given as the source filed them. Rule for the calls: active = hit-call score of the fitted dose curve at least 0.9, where 1 is the maximum; inactive = score below 0.9.", "data": [{"read-out": "Interleukin-8 (IL8), CXCL8 (gene 3576)", "assay": "BSK_3C_IL8: BioMAP Diversity Plus: 3C Assay for Interleukin-8 (IL8) Biomarker Activity (AID 2283020)", "settings": "primary human endothelial cells (HUVEC); actives raise or lower the signal", "outline": "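HUVEC, 3C stimulation; 24 h compound exposure; IL-8 read by ELISA; gain or loss of signal fitted relative to DMSO control.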", "values": [{"smiles": "O=S(=O)(Cl)C(F)(F)C(F)(F)C(F)(F)C(F)(F)C(F)(F)C(F)(F)C(F)(F)C(F)(F)F", "AC50": "30 µM (active) and 35.3 µM (active)"}, {"smiles": "C=C(C)C(=O)OCC(F)(F)C(F)(F)C(F)(F)C(F)F", "outcome": "inactive"}, {"smiles": "NC(=O)C(F)(F)C(F)(F)C(F)(F)C(F)(F)C(F)(F)C(F)(F)C(F)(F)F", "outcome": "inactive"}, {"smiles": "NC(=O)C(F)(F)C(F)(F)C(F)(F)C(F)F", "outcome": "inactive"}, {"smiles": "CCOC(C=C(C)CCC=C(C)C)OCC", "AC50": "29.8 µM (active)"}]}, {"read-out": "Monokine induced gamma interferon (MIG), CXCL9 (gene 4283)", "assay": "BSK_3C_MIG: BioMAP Diversity Plus: 3C Assay for Monokine induced gamma interferon (MIG) Biomarker Activity (AID 2283021);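 for AC50: MIG protein level measured by immunoassay in the treated endothelial cultures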", "settings": "primary human endothelial cells (HUVEC); actives raise or lower the signal", "outline": "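HUVEC, 3C system; 24 h chemical exposure; MIG by ELISA; bidirectional fit vs DMSO baseline.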", "values": [{"smiles": "O=S(=O)(Cl)C(F)(F)C(F)(F)C(F)(F)C(F)(F)C(F)(F)C(F)(F)C(F)(F)C(F)(F)F", "outcome": "inactive"}, {"smiles": "C=C(C)C(=O)OCC(F)(F)C(F)(F)C(F)(F)C(F)F", "outcome": "inactive"}, {"smiles": "NC(=O)C(F)(F)C(F)(F)C(F)(F)C(F)(F)C(F)(F)C(F)(F)C(F)(F)F", "outcome": "inactive"}, {"smiles": "NC(=O)C(F)(F)C(F)(F)C(F)(F)C(F)F", "outcome": "inactive"}, {"smiles": "CCOC(C=C(C)CCC=C(C)C)OCC", "AC50": "36 µM (active)"}]}]}
